M1 PAM parental: M1 PAM counterscreen hit in parental CHO-K1 cells; ATP EC20, Fluo-8 calcium fluorescence; 0% at ATP EC20, 100% at ATP max; activation, % at 3 µM; 360,000 tested, 0.02% active; AID 602247;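 active = activation above the run cutoff, the mean activation of all test compounds plus 3 SD, cut at about 40% in these data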;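 also: peak over basal fluorescence ratio in a 140 s read after ATP addition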
M1 PAM: potentiates human M1 receptor response to acetylcholine; CHO-K1 hM1, Fluo-8 calcium fluorescence, ACh EC20; 0% = ACh EC20, 100% = maximal ACh; activation, % at 3 µM; 360,000 tested, 0.088% active; AID 588819; in the data active = activation above about 19%, passing the limit was not always enough
Target sequence (P11229 whole entry, looked up): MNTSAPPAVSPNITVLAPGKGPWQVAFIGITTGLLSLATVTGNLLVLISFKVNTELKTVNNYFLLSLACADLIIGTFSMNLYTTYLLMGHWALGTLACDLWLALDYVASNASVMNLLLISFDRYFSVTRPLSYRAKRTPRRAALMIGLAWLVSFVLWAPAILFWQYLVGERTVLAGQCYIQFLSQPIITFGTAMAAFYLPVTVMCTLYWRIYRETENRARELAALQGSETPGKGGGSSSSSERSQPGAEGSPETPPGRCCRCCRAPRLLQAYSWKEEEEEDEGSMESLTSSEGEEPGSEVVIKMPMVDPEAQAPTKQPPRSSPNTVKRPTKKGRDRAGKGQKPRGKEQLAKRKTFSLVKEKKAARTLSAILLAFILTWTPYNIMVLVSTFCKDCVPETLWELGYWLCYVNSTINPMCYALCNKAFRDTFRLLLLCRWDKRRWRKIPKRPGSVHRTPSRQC
CHO-K1 Ca antag: nonselective inhibitor or artifact in parental CHO-K1 cells; AID 602250; 360,000 tested, 0.6% active; ATP-induced calcium, Fluo-8 fluorescence; inhibition, % at 3 µM;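 active = inhibition above a per-plate cutoff, the plate's mean sample inhibition plus 3 SD, cut at about 24% in these data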;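 also: 0% = DMSO plus EC80 ATP and 100% = DMSO alone without ATP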
M1 ag parental: counter-screen for M1 agonists: effect in parental CHO-K1 cells; Fluo-8 calcium fluorescence; scaled to maximal ATP response, vehicle zero; activation, % at 3 µM; 360,000 tested, 0.48% active; AID 602248; in the data active = activation above about 15%;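 also: untransfected CHO-K1 host cells lacking M1 receptor as counterscreen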
CHRM1 agonist: human M1 muscarinic receptor agonism; P11229; CHO-K1 hM1, Fluo-8 calcium fluorescence, agonist mode; 0% DMSO, 100% acetylcholine EC100; activation, % at 3 µM; 360,000 tested, 0.33% active;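 active = activation above the run's mean compound activation plus 3 SD, cut at about 16% in these data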;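 also: peak over basal fluorescence ratio within a 140 s kinetic read after compound addition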
M1 antag: blocks human M1 muscarinic receptor. P11229. CHO-K1 hM1, Fluo-8 calcium fluorescence, ACh EC80 antagonist. inhibition, % at 3 µM. 360,000 tested, 1.3% active. AID 588852;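 active = percent inhibition above its own plate's cutoff, namely the mean of that plate's compound wells plus 3 SD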;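 also: peak over basal fluorescence ratio during 140 s after agonist addition; 0% = ACh EC80 plus DMSO and 100% = DMSO alone without agonist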
An asterisk follows results filed as active; / = no result shown. Most compounds without a hit are left out; they make up all but 2.4% or so of the library.

SMILES | M1 PAM parental | M1 PAM | CHO-K1 Ca antag | M1 ag parental | CHRM1 agonist | M1 antag
COC(=O)c1c(C(=O)OC)c(-c2ccc(F)cc2)n2c1CS(=O)(=O)C2 | 2 | 13 | 4 | 0 | 0 | -17
Cc1ccc(-c2[nH]ncc2C(=O)c2ccc(Br)cc2)c(O)c1 | 4 | 11 | -1 | 3 | -1 | -11
O=C(O)C(Cc1ccccc1)N1C(=O)c2c(Cl)c(Cl)c(Cl)c(Cl)c2C1=O (stereo not drawn) | 14 | 2 | -6 | 4 | 1 | 1
c1ccc(Cc2noc(CN3CCN(Cc4ccc5c(c4)OCO5)CC3)n2)cc1 | 4 | -8 | -2 | 0 | -14 | 4
CCN(CC)CCn1c2c(c(SCC(=O)Nc3ccc(C)c(F)c3)nc1=O)CCCC2 | 11 | -26 | -5 | 0 | -8 | 50*
CCOC(=O)CCCCCC(=O)Nc1ccc2c(c1)CC(=O)N([C@@H](C)CO)C[C@H](C)[C@@H](CN(C)C(=O)Nc1ccc3c(c1)OCO3)O2 | 16 | -3 | -9 | 0 | -8 | 7
CCOC(=O)[C@@H]1[C@H]2COc3cc(OC)ccc3[C@H]2N2C(=O)N(c3ccc(C(F)(F)F)cc3)C(=O)[C@]12C | -20 | -21 | 33* | 8 | 4 | 41*
O=C1CCCN2N=C(SCC(=O)Nc3cccc(Cl)c3)SC2=N1 | -1 | -8 | 1 | 16* | 0 | 9
CC(C)(C)c1ccc(C(=O)NC(=O)COC(=O)CCS(=O)(=O)c2ccccc2)cc1 | 7 | 14 | -18 | 5 | -3 | -12
Cc1nn(S(=O)(=O)c2cccs2)c(C)c1Sc1ccc([N+](=O)[O-])cc1 | 8 | -19 | 1 | 4 | -4 | 28*
CCC(C)NC(C(=O)Nc1ccc(Cl)c([N+](=O)[O-])c1)c1ccccc1 (stereo not drawn) | 31 | 0 | -11 | 1 | -8 | -7
CCn1c(P(C)(=O)O)nc2cc(NC(=O)c3ccccc3Cl)ccc21 | -13 | 2 | 24* | 0 | -6 | 0
Nc1nonc1-n1nnc(C(=O)N/N=C/c2cccs2)c1-c1ccc2c(c1)OCO2 | 20 | 9 | -31 | 42* | 43* | -7
O=C(CN1C(=O)S/C(=C/c2cccs2)C1=O)N1CCOCC1 | -6 | -11 | 18 | -1 | -3 | 38*
O=C(NCCN1C(=O)S/C(=C\c2ccc(OC(F)F)cc2)C1=O)[C@@H]1CCCN1C(=O)c1cccs1 | 1 | -5 | 9 | 21* | -11 | 1
C#CCOCCOCCOCCNc1nc(N2CCN(C(=O)CCCCCCCCCCNC(=O)Cn3cc(CCCCCN)nn3)CC2)nc(N2CCN(C(=O)CCCCCCCCCCNC(=O)Cn3cc(CCCCCN)nn3)CC2)n1 | 8 | -35 | -7 | 3 | -7 | 39*
COc1ccccc1NC(=O)c1cc2c(=O)n(C)c3ccccc3c2n1C | -9 | -19 | -12 | 3 | -6 | 93*
COc1cccc(N2CCN(C(=O)CN3C(=O)NC(C)(c4ccc5ccccc5c4)C3=O)CC2)c1 (stereo not drawn) | -15 | -3 | -3 | 8 | -1 | 5
Cc1ccc(NC(=O)c2ccccc2NS(=O)(=O)c2ccc(Cl)s2)cc1 | 5 | -1 | 25* | 10 | -2 | 17
CCN(CC(=O)Nc1c(F)cccc1F)C(=O)C1CCN(S(=O)(=O)c2ccc(C)c(C)c2)CC1 | -18 | -4 | 21 | 0 | 0 | 14
Cc1ccc(C(CNS(=O)(=O)c2ccccc2)N2CCN(C)CC2)cc1 (stereo not drawn) | 9 | 25* | -4 | 0 | -4 | -21
CC(C)CNC(=O)/C=C/C=C/CCCC/C=C/c1ccc2c(c1)OCO2 | 6 | 4 | -10 | 0 | -1 | -7
COc1ccc(OC)c(S(=O)(=O)N2CCN(C(=O)c3ccco3)CC2)c1 | 0 | 18 | -7 | 0 | -2 | -23
COc1cc(S(=O)(=O)NCC2CCCO2)c(OC)cc1Cl (stereo not drawn) | 21 | 26* | -14 | 0 | 5 | -63
O=C(CN1C(=O)NC2(CCCC2)C1=O)Nc1ccccc1N1CCCC1 | 14 | 12 | -13 | 2 | -1 | -15
SMILES | M1 PAM parental | M1 PAM | CHO-K1 Ca antag | M1 ag parental | CHRM1 agonist | M1 antag
c1ccc(Nc2ncnc3sccc23)cc1 | 25 | 14 | -20 | 3 | -5 | -10
CC(C)Oc1cc(F)ccc1-c1cc(C(=O)Nc2cccc(C(F)(F)F)c2)[nH]n1 | -14 | -22 | 11 | 0 | -4 | 35*
Cn1c(=O)n(C)c2cc(S(=O)(=O)Nc3ccccc3O)ccc21 | 34 | -1 | -18 | 4 | -4 | 5
CCCc1cnc(Nc2nc(C(N)Cc3ccc(C(F)(F)F)cc3)cs2)nc1 (stereo not drawn) | 18 | 4 | 12 | 10 | 18* | 14
CCOC(=O)c1ccc(Nc2ncnc3nc[nH]c23)cc1 | 17 | -1 | -9 | 3 | -1 | 4
COc1ccc(NC(=O)COc2ccccc2Cc2ccccc2)cc1S(N)(=O)=O | -2 | -17 | 48* | 18* | 6 | 37*
Clc1ccc(OCCCN2CCCC2)cc1Cl | 0 | -21 | 15 | 8 | -6 | 38*
O=C(C1CCC(CNS(=O)(=O)c2cccs2)CC1)N1CCN(c2ccc(Cl)cc2)CC1 (stereo not drawn) | 19 | 0 | -2 | 16* | 0 | 6
CCS(=O)(=O)N1CCN(c2ncnc3sc(C)c(C)c23)CC1 | 18 | 3 | -21 | 4 | -2 | -17
CCCOc1ccc(C(=O)NNC(=S)NC(=O)c2ccccc2[N+](=O)[O-])cc1 | 7 | 5 | 3 | 15* | 13 | 8
CCOC(=O)c1[nH]c2ccc(F)cc2c1NC(=O)CCN1CCOCC1 | 12 | 6 | 1 | 0 | -12 | -8
COc1cccc(N2CCN(C(=S)NCc3ccco3)CC2)c1 | -3 | 12 | 26* | 0 | -1 | 1
CC(C)CCN1C(Nc2ccccc2)=NC[C@@H]1CC(C)C | -5 | -2 | -7 | 1 | -13 | 5
Cc1ccc(NC(=O)CSc2nnc3n2CCCCC3)cc1S(=O)(=O)N1CCOCC1 | -9 | -3 | 10 | 0 | -4 | 4
COCCN=c1scc(-c2cc(OC)ccc2OC)n1/N=C/c1c[nH]c2ccccc12 | -2 | 8 | 7 | 3 | 16* | 6
CCCC(=O)N1CCN(c2ccc(NC(=O)c3cc4ccccc4o3)cc2Cl)CC1 | -4 | -17 | 20 | 13 | 5 | 55*
COc1ccccc1NC(=O)N1CCc2[nH]c3ccc(F)cc3c2C1 | 23 | -10 | -16 | 2 | 26* | -17
CCn1c(-c2ccc(-c3ccccc3)cc2)c[nH]c1=S | -6 | -20 | 13 | 0 | -6 | 48*
O=C(Nc1nc(-c2ccc(F)c(F)c2)cs1)c1cc([N+](=O)[O-])ccc1N1CCOCC1 | 12 | 6 | -14 | 2 | -3 | -4
CN(CC(=O)NC1CCN(Cc2ccccc2)CC1)S(=O)(=O)c1ccc(Cl)cc1 | -5 | 6 | -7 | 0 | -6 | -6
Cc1ccc(-c2nc3ncccc3o2)cc1NC(=O)c1cccs1 | -14 | 5 | 26* | 0 | -5 | -9
CCOc1ccc(CCNS(=O)(=O)c2c(C)nc3sccn3c2=O)cc1OCC | -6 | 3 | -3 | 0 | -4 | -7

Source: PubChem BioAssay (The Scripps Research Institute Molecular Screening Center)
